Experimental data from PubChem BioAssay (Tox21).
Values without a mark were called inactive. The source made the active and inactive calls. The call rests on the fitted dose curve; in most records, active means well fitted curve in the direction sought with a large enough effect in the repeat runs; inconclusive means weak or mixed curves; inactive means flat fitted curve, though single readings scatter.

experiment: qHTS assay to test for compound auto fluorescence at 590 nm (red) in HEK293 cells (AID 720679); details: red autofluorescence 540/590 nm; series mostly up to 91.3 µM
From the text: National Center for Advancing Translational Sciences [NCATS]
NIH Chemical Genomics Center [NCGC]
U.S. Environmental Protection Agency [EPA]
National Institutes of Environmental Health Sciences [NIEHS]
National Toxicology Program [NTP]
U.S. Food and Drug Administration [FDA]
Compound auto fluorescence often interferes with screening of the compound library against various biological targets and signaling pathways. Some of these compounds may have fluorophoric properties. Such properties may interfere with the assay outputs resulting in false positives and/or negatives. To decrease such complications and ensure the compound activities are relevant in terms of biological response, the Tox21 10K compound library was screened for auto fluorescence.
From the fluorophores used as reporter signals in our screening assays, the auto fluorescence equivalencies of compounds against three fluorophores have been evaluated: Triamterene, Fluorescein and Rose Bengal sodium for blue, green and red fluorescence, respectively. The fluorescence intensities were measured using Excitation/Emission wavelengths at 405/460nm, 485/535nm and 540/590nm for blue, green and red labels, respectively. This assay includes the red fluorescence data.
Tox21 Assay Protocol Summary:
2,000 HEK293 cells in 5 uL of culture medium containing 10% dialyzed FBS per well were dispensed into black wall/clear bottom 1536-well plates using a Multidrop Combi Dispenser (Thermo Scientific). The assay plates were incubated for 4-5 hr at 37C to allow cell attachment to the well bottom, followed by the transfer of 23 nL compound or DMSO vehicle by a pintool work station (Kalypsys, San Diego, CA). After the assay plates were incubated overnight at 37C and 5% CO2, fluorescence intensities in the assay plates were measured by an Envision (PerkinElmer, Shelton, CT) plate reader using three labels for measuring blue, green and red fluorescence at […] 460, 535 and 590nm respectively.
On the % scale 0 is the no-effect control and ±100 the full control effect.

| SMILES | outcome | fluorescence, % of fluorescent control |
| --- | --- | --- |
| CCC(C)SSC(C)CC (stereo not given) | inactive | – |
| O=C(O)/C=C(\CC(=O)O)C(=O)O | inactive | – |
| COCCCOc1cc(C[C@@H](C[C@H](N)[C@@H](O)C[C@H](C(=O)NCC(C)(C)C(N)=O)C(C)C)C(C)C)ccc1OC | inactive | – |
| C/C(=N\O)c1ccc(OCC(=O)N2CCCCC2)cc1 | inactive | – |
| CCCCCC(=O)CC | inactive | – |
| CCCCc1ccc(Cl)cc1 | inactive | – |
| Cc1ccc(Br)cc1 | inactive | – |
| CCCCCCCCS(=O)(=O)O | inactive | – |
| CC12CCCC=C1C(=O)OC2=O (stereo not given) | inactive | – |
| O=C(CCBr)N1CCN(C(=O)CCBr)CC1 | inactive | – |
| C[C@@H]1CC[C@@]2(OC1)O[C@H]1C[C@H]3[C@@H]4CC[C@H]5C[C@@H](O)CC[C@]5(C)[C@H]4CC(=O)[C@]3(C)[C@H]1[C@@H]2C | – | 0.373% [at 18.6 µM] |
| CC(=O)Nc1ccc(OCCOCCOc2ccc(NC(C)=O)cc2)cc1 | inactive | – |
| C[C@@H]1NC(=O)[C@@H](N)CNC(=O)[C@H](C2CCNC(N)=N2)NC(=O)/C(=C/NC(N)=O)NC(=O)[C@H](CNC(=O)C[C@@H](N)CCCN)NC1=O (stereo not given in full) | inactive | – |
| COC(=O)c1ccccc1Cl | inactive | – |
| Cc1cc(C)c(C)c(C)c1 | inactive | – |
| CC(C)C[P+](C)(CC(C)C)CC(C)C | inactive | – |
| CC(C)(C)C(=O)CC(=O)C(C)(C)C | inactive | – |
| CC(CC(=O)Cl)CC(C)(C)C (stereo not given) | inactive | – |
| O=C1Nc2ccccc2C1=O | inactive | – |
| CN(C)c1cc(NC(=O)CNC(C)(C)C)c(O)c2c1C[C@H]1C[C@H]3[C@H](N(C)C)C(=O)C(C(N)=O)=C(O)[C@@]3(O)C(=O)C1=C2O | inactive | – |

| SMILES | outcome | fluorescence, % of fluorescent control |
| --- | --- | --- |
| CCOc1ccccc1OCCN[C@H](C)Cc1ccc(OC)c(S(N)(=O)=O)c1 | inactive | – |
| CCCCCC(CC)OC(=O)CCCOc1ccc(Cl)cc1Cl (stereo not given) | inactive | – |
| O=P(O)(O)C(O)(Cc1cccnc1)P(=O)(O)O | inactive | – |
| CCCC(=O)OC | inactive | – |
| CCCC(C)C(O)CC (stereo not given) | inactive | – |
| Cc1cc(C)c(N)c(Cl)c1 | inactive | – |
| COc1cc(NS(=O)(=O)c2ccc(N)cc2)ncn1 | – | 0.185% [at 18.6 µM] |
| CN(C)CCC[C@@]1(c2ccc(F)cc2)OCc2cc(C#N)ccc21 | inactive | – |
| CC(C)(Sc1cc(C(C)(C)C)c(O)c(C(C)(C)C)c1)Sc1cc(C(C)(C)C)c(O)c(C(C)(C)C)c1 | – | -1.27% [at 18.6 µM] |
| CCc1ncc(C)[nH]1 | inactive | – |
| Cc1ccc(S(=O)(=O)NC(=O)NN2CC3CCCC3C2)cc1 (stereo not given) | – | -0.0362% [at 18.6 µM] |
| CC(C)(C)C(=O)CCc1ccc(Cl)cc1 | inactive | – |
| Nc1ccc(C(=O)NCC(=O)O)cc1 | – | -0.524% [at 18.6 µM] |
| CCOC(=O)CC | inactive | – |
| Nc1nc(Cl)cc(Cl)n1 | inactive | – |
| CC1=C(O)C(=O)CO1 | inactive | – |
| COc1cc(C(=O)NC2CCCNC2)cc(OC)c1OC (stereo not given) | inactive | – |
| C[C@@H](CN1CC(=O)NC(=O)C1)N1CC(=O)NC(=O)C1 | inactive | – |
| COc1cc(OC)cc(OC)c1 | inactive | – |
| Cc1ccccc1C#N | inactive | – |
